In PubChem BioAssay AID2551 (National Center for Advancing Translational Sciences (NCATS), 2010):
Where “and” joins values, the source holds several entries; their conditions need not be identical. Identical values can stand only once. In all, about 310,000 compounds went through this assay and about 17,000 (5.5%) were called active. Entries that show only a call come without a potency. Not shown: some 11% with an inconclusive outcome. The call rests on the fitted dose curve; in most records, active means well fitted inhibition curve with a large enough effect; inconclusive means small, poorly fitted or top-dose-only effect, or effect the other way; inactive means no such curve, though single readings can be large or run the other way. For the sample, actives were picked, then their nearest neighbours and some compounds at random.

Molecular target: Nuclear receptor ROR-gamma (Mus musculus) (UniProt P51450)
Sequence (P51450 whole entry, looked up): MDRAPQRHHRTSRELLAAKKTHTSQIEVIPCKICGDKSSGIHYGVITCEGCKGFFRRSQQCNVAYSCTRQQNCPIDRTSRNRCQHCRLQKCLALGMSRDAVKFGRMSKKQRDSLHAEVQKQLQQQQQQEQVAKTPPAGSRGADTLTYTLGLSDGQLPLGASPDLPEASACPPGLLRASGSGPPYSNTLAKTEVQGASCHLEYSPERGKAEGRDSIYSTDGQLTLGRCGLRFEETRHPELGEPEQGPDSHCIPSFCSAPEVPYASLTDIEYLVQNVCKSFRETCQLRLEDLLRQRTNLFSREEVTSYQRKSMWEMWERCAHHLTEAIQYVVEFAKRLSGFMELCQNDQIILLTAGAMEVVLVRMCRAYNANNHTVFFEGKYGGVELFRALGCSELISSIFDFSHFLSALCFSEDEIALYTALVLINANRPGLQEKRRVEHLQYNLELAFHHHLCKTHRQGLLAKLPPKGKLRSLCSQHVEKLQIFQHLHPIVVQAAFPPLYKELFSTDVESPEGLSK
Test: qHTS for inhibitors of ROR gamma transcriptional activity; further: nearly all actives have a fitted effect of over 60% in size
Settings: Drosophila S2 Gal4-RORgamma UAS-luciferase reporter, 20 h; series mostly up to 53.6 µM
Procedure, shortened: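 In this cell-based reporter format, copper sulfate (700 uM final) drives Gal4–ROR gamma fusion expression from a metallothionein promoter in Drosophila Schneider cells; compounds preincubated 1 hr, reporter read after 20 hr at ambient temperature.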
Potency means the concentration at half of the fitted maximal effect.

SMILES | Potency | activity change, negative = inhibition
CC(Oc1ccccc1[N+](=O)[O-])C(=O)N/N=C/c1ccoc1 (stereo not drawn) | inactive | –
CN(CC(=O)Nc1ccccc1F)CC(=O)Nc1ccccc1Br | inactive | –
COc1cc(/C=N/NC(=O)c2ccccc2)ccc1OS(=O)(=O)c1ccccc1 | inactive | –
Cc1ccc(C(C)C)cc1OCC(=O)Nc1ccccc1N1CCCC1 | inactive | –
Cc1ccc(CNS(=O)(=O)c2ccc3c(c2)N(C)CCO3)cc1 | inactive | –
CCC(C)NC(=O)CCCc1ccccc1 (stereo not drawn) | inactive | –
CCCCC[C@H]1CN(C2CCCCC2)C(=O)[C@@H]1CC(=O)NCc1ccc(OC)cc1 | inactive | –
COc1ccccc1CNS(=O)(=O)c1ccc2c(c1)NC(=O)CS2 | inactive | –
CN(Cc1ccccc1)C(=O)C1CCCN(c2ncnc3c2nc2n3CCCCC2)C1 (stereo not drawn) | inactive | –
COc1ccc(CNC(=O)CN(c2ccc(OC)c(Cl)c2)S(=O)(=O)c2ccc(C)cc2)cc1 | inactive | –
Cc1ccc(-n2cc(CN(C)Cc3nccn3C)c(-c3cccc(C)c3)n2)cc1 | 7.94 µM (active) | –
COc1cc(N=Cc2c(O)[nH]c3ccccc23)cc(OC)c1OC | inactive | –
COc1ccc(/C=C(\C#N)C(=O)ONC2=NCCCCC2)cc1 | inactive | –
CC(=O)Oc1cccc(C(=O)Nc2ccccc2NC(=O)c2cccc(OC(C)=O)c2)c1 | inactive | –
COc1ccc2nc(Nc3nc(-c4ccncc4)cs3)sc2c1 | inactive | –
Cc1cc(C)c2c(NC(=O)C3CC3)nn(C)c2n1 | inactive | –
CC1CCC(NS(=O)(=O)c2ccc3c(c2)CC(=O)N3)CC1 (stereo not drawn) | inactive | –
C=CCNC(=O)c1ccc(C)c(Br)c1 | – | 5.36% [at 0.365 µM] (inactive)
Cc1ccc(NC(=S)N(CCN2CCCCC2)Cc2ccco2)cc1C | 10 µM (active) | –
Cc1ccc2[nH]c(=O)c(CC(=O)O)c(-c3ccccc3)c2c1 | inactive | –
c1ccc(-c2nnc3n2NC(c2ccc4c(c2)OCO4)S3)cc1 (stereo not drawn) | 7.94 µM (active) | –
COc1ccc(C(=O)Nc2cccnc2)cc1C(=O)Nc1cccnc1 | inactive | –
O=C(NCc1ccccc1)C1CCN(C(=O)Cc2ccccc2)CC1 | inactive | –
Cc1ccc(CNC(=O)[C@@H](NC(=O)Cc2ccccc2)C(C)C)cc1 | inactive | –
Cc1ccc(C(=O)NC(=S)NCc2cccnc2)cc1 | inactive | –
CCOC(=O)c1c(-c2ccccc2)oc2cc(Br)c(O)cc12 | inactive | –

SMILES | Potency | activity change, negative = inhibition
CCc1ccc(/C=N/NC(=O)c2ccc(OC3CCCC3)cc2)s1 | 11.2 µM (active) | –
O=S(=O)(NC1CCCCC1N1CCCCC1)c1ccc(Cl)cc1 (stereo not drawn) | inactive | –
CCCCOc1ccc(-c2nnc(-c3ccco3)o2)cc1 | inactive | –
Cc1cc2oc(=O)cc(CN(C)Cc3ccc(OC(F)F)cc3)c2cc1Cl | inactive | –
Cc1ccnc(-n2sc3ccccc3c2=O)n1 | 11.2 µM (active) | –
Oc1ccccc1CN1CCN(C(c2ccccc2)c2ccccc2)CC1 | inactive | –
CCCCNC(=O)C1(O)c2ccccc2NC(=O)N1c1ccc(Cl)cc1 (stereo not drawn) | inactive | –
O=C(O)c1ccccc1-c1ccccc1C(=O)NCCc1ccccc1 | inactive | –
N#Cc1ccc(S(=O)(=O)NCC(=O)OCC(=O)NCCc2ccccc2)cc1 | inactive | –
O=C(CSCc1ccccc1)N1CCc2ccccc21 | inactive | –
O=C(O)c1cc([N+](=O)[O-])c(Nc2cccc3ccccc23)c([N+](=O)[O-])c1 | inactive | –
CN(C)C(=O)CCC(=O)N1CCCCC1C(=O)Nc1ccc(Oc2ccccc2F)cc1 (stereo not drawn) | inactive | –
Brc1ccc2nc(N3CCCC3)sc2c1 | inactive | –
O=C(O)/C=C/C(=O)Nc1ccc(F)cc1F | inactive | –
CC(C)NC(=O)CCCn1c(=S)[nH]c2cc3c(cc2c1=O)OCO3 | inactive | –
Cc1ccc(N(C(=O)CNC(=O)c2ccco2)C(C(=O)NC2CCCC2)c2ccncc2)cc1 (stereo not drawn) | inactive | –
C=CCN1C(=O)C(Cc2cccc(Cl)c2)S/C1=N/N=C/c1ccco1 (stereo not drawn) | inactive | –
Cc1ccc(C)c2[nH]c(=O)c(CCNC(=O)c3cccs3)cc12 | inactive | –
CCn1c(SCC(=O)NC2CCCC2)nnc1-c1ccoc1C | inactive | –
CSc1ncc(C(=O)Nc2ccc(C)cc2C)c(C)n1 | inactive | –
Cc1cccc(-c2nc3ccc(C(=O)NCCN4CCN(C)CC4)cc3nc2-c2cccc(C)c2)c1 | 12.6 µM (active) | –
CCC(=O)N1CCN(c2ccccc2NC(=O)COc2cccc(C)c2C)CC1 | inactive | –
Cc1cc(=O)oc2c1ccc1ccccc12 | inactive | –
Cc1nc2cc3c(cc2s1)OCO3 | inactive | –
Cc1ccccc1OCC(=O)NNC(=O)c1cc(S(=O)(=O)N(C)C)ccc1N1CCCC1 | inactive | –
COc1cc(NS(=O)(=O)c2ccc3ccccc3c2)c2ncccc2c1 | 1.12 µM (active) and 178 nM (active) | –

SMILES | Potency | activity change, negative = inhibition
CCOC(=O)NN1C(=O)c2ccccc2NC1c1ccccc1O (stereo not drawn) | 11.2 µM (active) | –
Cc1ccc(OCC(=O)c2cc(C)n(Cc3ccco3)c2C)c([N+](=O)[O-])n1 | inactive | –
CC(=O)Nc1ccc(NC(=O)CCCNC(=O)c2ccc(Cl)cc2)cc1 | inactive | –
CCN(CC)CCCNC(=O)c1cc2c(=O)[nH]c3ccc(C)cc3c2s1 | inactive | –
Cc1cc(C)nc(N/N=C/c2ccc([N+](=O)[O-])o2)n1 | inactive | –
COc1ccc(C(=O)C2CCCN(S(=O)(=O)c3cccc(C)c3)C2)c(C)c1 (stereo not drawn) | inactive | –
Cc1c(Br)c([N+](=O)[O-])nn1C(C)C(=O)Nc1nccs1 (stereo not drawn) | 20 µM (active) | –
Cc1ccc(NC(=O)C(CC(=O)O)C2CCCO2)c(C)c1 (stereo not drawn) | inactive | –
O=C(NC(=S)N1CCCCC1c1cccnc1)c1ccccc1 (stereo not drawn) | 0.794 µM (active) | –
Cc1cc(C)cc(N(CC(=O)NC2CCCC2)C(=O)CCC(=O)Nc2cc(C)on2)c1 | inactive | –
O=C(N/N=C/c1ccccn1)c1ccc(S(=O)(=O)N2CCCCCC2)cc1 | inactive | –
CCOc1cc(/C=N/n2cnnc2)c(Br)cc1O | 7.08 µM (active) | –
CC(C)c1ccc(S(=O)(=O)N2CCN(C(=O)c3ccc(N4CCCC4)c([N+](=O)[O-])c3)CC2)cc1 | inactive | –
Cc1ccc(S(=O)(=O)NCC2CCC(C(=O)N3CCOCC3)CC2)cc1 (stereo not drawn) | inactive | –
O=S(=O)(Cc1nnnn1-c1ccc(Br)cc1)c1ccc(F)cc1 | inactive | –
O=C(CSc1ccc(-c2ccccn2)nn1)Nc1ccccc1 | inactive | –
CC(=O)N1N=C(c2ccncc2)OC1(Cc1ccccc1)Cc1ccccc1 | inactive | –
COc1cccc(NC(=O)COc2cc(C)cc3oc(=O)cc(C)c23)c1 | inactive | –
O=C(Nc1ccc(C(=O)O)cc1)/C(=C\c1ccccc1)NC(=O)c1ccc(Br)cc1 | inactive | –
CCN(CCn1cccn1)Cc1cn[nH]c1-c1ccc(OC)cc1F | inactive | –
CC(C)(C)C1CCC(=NNC(=O)c2cc(-c3ccccc3)n[nH]2)CC1 (stereo not drawn) | 11.2 µM (active) | –
CC(=O)N1c2ccc(S(=O)(=O)N3CCC(C(=O)N4CCN(c5ccccc5)CC4)CC3)cc2CC1C (stereo not drawn) | inactive | –
Brc1ccc(OCCn2ccnc2)cc1 | inactive | –
CCCn1c(C(O)c2cc(OC)ccc2OC)nc2ccccc21 (stereo not drawn) | 17.8 µM (active) | –
O=C(N/N=C/c1sc(N2CCCCC2)nc1-c1cccs1)c1cccnc1 | 7.94 µM (active) | –
CCCCN1C(=S)NC[C@@H]1C(C)CC (stereo partly drawn) | 3.55 µM (active) | –

SMILES | Potency | activity change, negative = inhibition
COc1ccccc1-c1nc(N2CCN(C)CC2)c2ccccc2n1 | inactive | –
COc1cc(/C=N/Nc2ccc(C)cc2)cc(Br)c1O | inactive | –
Cc1cccc(NC(=O)c2ccc(OCC(=O)NCc3ccccc3)cc2)c1C | inactive | –
CN(C)N1C(N)=C(C#N)C(c2ccc(Br)cc2)C2=C1CCCC2=O (stereo not drawn) | inactive | –
CCCCc1ccc(NC(=S)N2CCCC(CO)C2)cc1 (stereo not drawn) | 15.8 µM (active) | –
Cc1onc(C(=O)Nc2ccc3c(c2)OCO3)c1[N+](=O)[O-] | inactive | –
NS(=O)(=O)c1cccc(NC(=O)CC23CC4CC(CC(Br)(C4)C2)C3)c1 | inactive | –
Cc1cc(-c2nnc(SCC(=O)Nc3ccc(F)cc3)n2N)n[nH]1 | inactive | –
CCC(=O)Nc1ccc(C(=O)Nc2ccc3c(c2)C(=O)N(CC2CCCO2)C3=O)cc1 (stereo not drawn) | inactive | –
C[C@H](NC(=O)C1CCN(S(=O)(=O)c2ccccc2)CC1)C(=O)NCc1ccccc1 | inactive | –
CC(=O)c1cccc(NC(=S)N2CCN(S(C)(=O)=O)CC2)c1 | inactive | –
COCCn1cnc2c1c(=O)n(Cc1ccc(Br)cc1)c(=O)n2Cc1ccccc1 | inactive | –
CN(Cc1c(F)cccc1Cl)S(=O)(=O)c1cccs1 | inactive | –
CC(C)(C)n1nnnc1C(c1ccc(Cl)cc1)N1CCSCC1 (stereo not drawn) | inactive | –
COc1cc(NS(=O)(=O)c2ccc(NC(C)=O)cc2)cc(OC)c1 | inactive | –
Fc1ccc(/C=N/Nc2nc(-c3cccnc3)nc3ccccc23)cc1 | inactive | –
CC1CCN(C(=S)NC(=O)c2ccccc2Br)CC1 | 0.562 µM (active) | –
Cc1cc(C)nc(NS(=O)(=O)c2ccc(N3C(=O)C4CCCCC4C3=O)cc2)n1 (stereo not drawn) | inactive | –
CCc1ccc(CNC(=O)C2CCCN(c3nc4ccccc4o3)C2)cc1 (stereo not drawn) | inactive | –
Cn1c(Nc2ccccc2)cc(=O)n(C)c1=O | inactive | –
COc1ccc(OCC(=O)Nc2ccc(NC(=O)c3ccco3)c(C)c2)cc1 | inactive | –
O=C(OCc1ccc(Br)cc1)c1cccc(-c2nnc(-c3ccccc3)o2)c1 | inactive | –
COc1ccc(C(=O)N2CCCN(C)CC2)c(OC)c1 | inactive | –
COc1ccc(C(C)NC(=O)C23CC4CC(CC(C4)C2)C3)cc1 (stereo not drawn) | inactive | –
COc1ccc(-c2nnc3n2CCCCC3)cc1 | inactive | –
